# Reference: PMC7862700, “An all-to-all approach to the identification of sequence-specific readers for epigenetic DNA modifications on cytosine”
# Key:
# Assay in all cases: DAPPL (digital affinity profiling via proximity ligation, sequencing); 10 mM Tris-HCl pH 7.5, 50 mM NaCl, 1 mM DTT, 4% glycerol, room temperature, 30 min; GST-TFs on glutathione beads, 16-mer random dsDNA library, 0.1% formaldehyde crosslink after washing; high values mean tight binding
# Settings in all cases: protein: recombinant; tags: N-terminal GST; dsDNA, one strand shown
# [1] = molecular target: T1, FLI1 (Homo sapiens, UniProt Q01543 1-452)
# T1 sequence: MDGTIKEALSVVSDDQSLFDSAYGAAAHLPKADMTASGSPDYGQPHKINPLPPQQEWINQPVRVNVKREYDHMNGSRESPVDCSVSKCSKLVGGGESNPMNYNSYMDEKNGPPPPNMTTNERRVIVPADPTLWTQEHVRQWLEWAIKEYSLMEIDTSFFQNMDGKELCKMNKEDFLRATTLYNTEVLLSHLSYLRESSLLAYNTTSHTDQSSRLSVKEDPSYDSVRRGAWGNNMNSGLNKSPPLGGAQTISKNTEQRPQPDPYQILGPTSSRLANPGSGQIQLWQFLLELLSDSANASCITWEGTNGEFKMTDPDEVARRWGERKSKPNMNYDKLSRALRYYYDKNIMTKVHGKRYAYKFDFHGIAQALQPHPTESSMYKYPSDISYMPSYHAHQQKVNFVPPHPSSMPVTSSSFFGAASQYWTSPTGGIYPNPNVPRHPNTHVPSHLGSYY
# Procedure, shortened: (§1)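 Beads coated with glutathione captured GST-fused human transcription factors that had been expressed in yeast, and the factors were then given DNA barcodes and pooled with a tag-only sample. The pools were incubated with 200 nmole of a random double-stranded 16-mer DNA library in Tris/NaCl/DTT/glycerol buffer for 30 min at room temperature, washed, crosslinked with 0.1% formaldehyde and proximity-ligated with BsaI/T4 ligase at 37 °C for 1 h. PCR amplification and Illumina NextSeq500 sequencing came last. Binding signal is each hexamer's read frequency for a factor divided by its frequency for the tag-only sample.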
# [2] = molecular target: T2, ELK1 (Homo sapiens, UniProt P19419 1-428)
# T2 sequence: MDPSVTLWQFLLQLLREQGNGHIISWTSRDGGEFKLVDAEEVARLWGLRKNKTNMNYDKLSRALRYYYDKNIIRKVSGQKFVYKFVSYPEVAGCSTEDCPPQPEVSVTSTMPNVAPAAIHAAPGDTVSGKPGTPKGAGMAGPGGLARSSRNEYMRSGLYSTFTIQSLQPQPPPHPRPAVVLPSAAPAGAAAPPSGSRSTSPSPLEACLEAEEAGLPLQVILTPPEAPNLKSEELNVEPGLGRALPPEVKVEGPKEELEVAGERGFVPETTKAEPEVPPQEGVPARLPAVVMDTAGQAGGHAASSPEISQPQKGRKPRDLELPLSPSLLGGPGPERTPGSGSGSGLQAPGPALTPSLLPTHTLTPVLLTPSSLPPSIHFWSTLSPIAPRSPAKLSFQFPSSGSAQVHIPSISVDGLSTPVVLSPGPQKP
# Procedure, shortened: as §1
# [3] = molecular target: T3, GABPA (Homo sapiens, UniProt Q06546 1-454)
# T3 sequence: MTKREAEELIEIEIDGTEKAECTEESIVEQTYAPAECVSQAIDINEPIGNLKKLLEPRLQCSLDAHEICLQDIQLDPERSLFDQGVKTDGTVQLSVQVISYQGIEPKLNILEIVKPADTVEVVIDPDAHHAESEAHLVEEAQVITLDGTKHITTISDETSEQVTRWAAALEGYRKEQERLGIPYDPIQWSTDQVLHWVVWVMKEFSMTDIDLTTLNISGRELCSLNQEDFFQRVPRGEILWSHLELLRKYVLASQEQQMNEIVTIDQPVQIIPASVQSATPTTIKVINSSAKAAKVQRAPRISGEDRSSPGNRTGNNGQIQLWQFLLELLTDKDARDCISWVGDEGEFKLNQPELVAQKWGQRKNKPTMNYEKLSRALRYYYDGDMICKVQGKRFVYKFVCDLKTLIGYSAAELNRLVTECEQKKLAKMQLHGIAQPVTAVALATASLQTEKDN
# Procedure, shortened: as §1
# [4] = molecular target: T4, ERG (Homo sapiens, UniProt P11308 1-479)
# T4 sequence: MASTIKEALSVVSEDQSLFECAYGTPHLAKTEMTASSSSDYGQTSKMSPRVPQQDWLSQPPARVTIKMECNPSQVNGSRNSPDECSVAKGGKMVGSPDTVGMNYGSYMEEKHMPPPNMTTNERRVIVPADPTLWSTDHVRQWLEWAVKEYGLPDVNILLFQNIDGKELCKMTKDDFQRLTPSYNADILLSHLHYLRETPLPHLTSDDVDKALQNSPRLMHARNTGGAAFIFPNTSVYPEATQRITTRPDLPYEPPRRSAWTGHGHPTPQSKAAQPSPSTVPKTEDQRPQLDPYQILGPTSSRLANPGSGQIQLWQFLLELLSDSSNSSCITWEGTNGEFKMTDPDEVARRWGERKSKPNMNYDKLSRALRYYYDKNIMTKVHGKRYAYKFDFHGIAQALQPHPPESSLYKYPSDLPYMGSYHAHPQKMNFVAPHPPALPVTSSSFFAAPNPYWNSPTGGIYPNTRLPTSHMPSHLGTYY
# Procedure, shortened: as §1
# [5] = molecular target: ELF1 (Homo sapiens, UniProt P32519 1-619)
# Sequence of ELF1 (P32519 whole entry): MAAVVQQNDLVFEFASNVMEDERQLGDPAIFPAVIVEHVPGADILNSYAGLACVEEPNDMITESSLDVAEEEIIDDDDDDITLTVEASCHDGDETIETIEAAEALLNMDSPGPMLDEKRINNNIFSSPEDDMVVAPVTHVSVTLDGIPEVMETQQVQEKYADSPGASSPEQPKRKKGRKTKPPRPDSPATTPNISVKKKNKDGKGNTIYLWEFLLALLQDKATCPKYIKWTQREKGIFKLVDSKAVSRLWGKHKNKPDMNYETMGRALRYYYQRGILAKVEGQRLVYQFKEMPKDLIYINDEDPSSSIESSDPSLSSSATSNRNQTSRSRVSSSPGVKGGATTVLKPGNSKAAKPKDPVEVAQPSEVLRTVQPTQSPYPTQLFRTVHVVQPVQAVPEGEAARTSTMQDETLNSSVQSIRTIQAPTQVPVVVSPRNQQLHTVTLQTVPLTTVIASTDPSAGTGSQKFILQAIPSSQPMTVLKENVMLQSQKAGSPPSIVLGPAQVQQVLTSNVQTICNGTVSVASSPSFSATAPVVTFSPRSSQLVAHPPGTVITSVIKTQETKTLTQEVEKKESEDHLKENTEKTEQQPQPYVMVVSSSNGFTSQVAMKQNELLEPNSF
# Procedure, shortened: as §1
# [6] = molecular target: T5, EHF (Homo sapiens, UniProt Q9NZC4 1-300)
# T5 sequence: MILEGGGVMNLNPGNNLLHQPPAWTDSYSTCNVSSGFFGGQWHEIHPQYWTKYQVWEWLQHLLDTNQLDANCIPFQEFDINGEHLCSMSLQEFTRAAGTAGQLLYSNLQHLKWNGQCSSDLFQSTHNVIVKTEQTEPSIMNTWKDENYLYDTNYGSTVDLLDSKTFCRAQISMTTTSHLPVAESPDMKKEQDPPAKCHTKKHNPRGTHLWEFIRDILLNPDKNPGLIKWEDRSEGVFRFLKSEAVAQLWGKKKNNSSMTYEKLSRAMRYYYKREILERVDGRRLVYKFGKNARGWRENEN
# Procedure, shortened: as §1
# [7] = molecular target: SPI1 (Homo sapiens, UniProt P17947 1-270)
# Procedure, shortened: as §1
# [8] = molecular target: SPIB (Homo sapiens, UniProt Q01892 1-262)
# Sequence of SPIB (Q01892 whole entry): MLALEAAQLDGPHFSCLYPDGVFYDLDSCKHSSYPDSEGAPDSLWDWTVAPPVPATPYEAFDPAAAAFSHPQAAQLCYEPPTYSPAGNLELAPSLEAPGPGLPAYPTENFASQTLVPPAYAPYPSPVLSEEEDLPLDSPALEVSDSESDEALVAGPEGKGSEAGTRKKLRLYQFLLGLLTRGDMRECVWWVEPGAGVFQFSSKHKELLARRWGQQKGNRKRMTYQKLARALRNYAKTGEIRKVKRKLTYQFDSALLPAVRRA
# Procedure, shortened: as §1
# [9] = molecular target: T6, ELK3 (Homo sapiens, UniProt P41970 1-407)
# T6 sequence: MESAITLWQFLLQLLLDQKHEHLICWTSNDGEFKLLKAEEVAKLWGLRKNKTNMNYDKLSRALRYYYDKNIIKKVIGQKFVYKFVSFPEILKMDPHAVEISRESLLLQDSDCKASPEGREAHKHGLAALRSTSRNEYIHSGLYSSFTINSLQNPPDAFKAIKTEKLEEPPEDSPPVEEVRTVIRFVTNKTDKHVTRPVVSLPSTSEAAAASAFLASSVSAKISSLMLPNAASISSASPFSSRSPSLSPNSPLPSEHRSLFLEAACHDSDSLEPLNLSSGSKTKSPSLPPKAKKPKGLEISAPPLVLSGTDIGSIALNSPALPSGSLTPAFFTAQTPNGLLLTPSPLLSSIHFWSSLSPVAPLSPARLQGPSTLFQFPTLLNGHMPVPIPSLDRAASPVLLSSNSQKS
# Procedure, shortened: as §1
Sequence,binding signal [1],binding signal [2],binding signal [3],binding signal [4],binding signal [5],binding signal [6],binding signal [7],binding signal [8],binding signal [9]
TTCCCT,"1.81 fold enrichment (6-mer frequency, TF over GST control)","1.67 fold enrichment (6-mer frequency, TF over GST control)","1.72 fold enrichment (6-mer frequency, TF over GST control)","1.72 fold enrichment (6-mer frequency, TF over GST control)","1.68 fold enrichment (6-mer frequency, TF over GST control)","1.68 fold enrichment (6-mer frequency, TF over GST control)","2.23 fold enrichment (6-mer frequency, TF over GST control)","1.9 fold enrichment (6-mer frequency, TF over GST control)","1.8 fold enrichment (6-mer frequency, TF over GST control)"
AAGCGC,"1.2 fold enrichment (6-mer frequency, TF over GST control)","1.11 fold enrichment (6-mer frequency, TF over GST control)","1.12 fold enrichment (6-mer frequency, TF over GST control)","1.13 fold enrichment (6-mer frequency, TF over GST control)","1.15 fold enrichment (6-mer frequency, TF over GST control)","1.19 fold enrichment (6-mer frequency, TF over GST control)","1.07 fold enrichment (6-mer frequency, TF over GST control)","1.23 fold enrichment (6-mer frequency, TF over GST control)","1.19 fold enrichment (6-mer frequency, TF over GST control)"
ACACTG,"1.08 fold enrichment (6-mer frequency, TF over GST control)","1.13 fold enrichment (6-mer frequency, TF over GST control)","1.13 fold enrichment (6-mer frequency, TF over GST control)","1.07 fold enrichment (6-mer frequency, TF over GST control)","1.09 fold enrichment (6-mer frequency, TF over GST control)","1.11 fold enrichment (6-mer frequency, TF over GST control)","1.07 fold enrichment (6-mer frequency, TF over GST control)","1.04 fold enrichment (6-mer frequency, TF over GST control)","1.04 fold enrichment (6-mer frequency, TF over GST control)"
CCACAT,"1.2 fold enrichment (6-mer frequency, TF over GST control)","1.3 fold enrichment (6-mer frequency, TF over GST control)","1.12 fold enrichment (6-mer frequency, TF over GST control)","1.15 fold enrichment (6-mer frequency, TF over GST control)","1.25 fold enrichment (6-mer frequency, TF over GST control)","1.21 fold enrichment (6-mer frequency, TF over GST control)","1.07 fold enrichment (6-mer frequency, TF over GST control)","1.16 fold enrichment (6-mer frequency, TF over GST control)","1.14 fold enrichment (6-mer frequency, TF over GST control)"
CTATCC,"1.45 fold enrichment (6-mer frequency, TF over GST control)","1.4 fold enrichment (6-mer frequency, TF over GST control)","1.29 fold enrichment (6-mer frequency, TF over GST control)","1.34 fold enrichment (6-mer frequency, TF over GST control)","1.38 fold enrichment (6-mer frequency, TF over GST control)","1.29 fold enrichment (6-mer frequency, TF over GST control)","1.28 fold enrichment (6-mer frequency, TF over GST control)","1.4 fold enrichment (6-mer frequency, TF over GST control)","1.48 fold enrichment (6-mer frequency, TF over GST control)"
CTTGTG,"1.57 fold enrichment (6-mer frequency, TF over GST control)","1.58 fold enrichment (6-mer frequency, TF over GST control)","1.45 fold enrichment (6-mer frequency, TF over GST control)","1.45 fold enrichment (6-mer frequency, TF over GST control)","1.46 fold enrichment (6-mer frequency, TF over GST control)","1.44 fold enrichment (6-mer frequency, TF over GST control)","1.46 fold enrichment (6-mer frequency, TF over GST control)","1.68 fold enrichment (6-mer frequency, TF over GST control)","1.6 fold enrichment (6-mer frequency, TF over GST control)"
TGCAAA,"1.13 fold enrichment (6-mer frequency, TF over GST control)","1.11 fold enrichment (6-mer frequency, TF over GST control)","1.07 fold enrichment (6-mer frequency, TF over GST control)","1.14 fold enrichment (6-mer frequency, TF over GST control)","1.19 fold enrichment (6-mer frequency, TF over GST control)","1.16 fold enrichment (6-mer frequency, TF over GST control)","1.14 fold enrichment (6-mer frequency, TF over GST control)","1.12 fold enrichment (6-mer frequency, TF over GST control)","1.14 fold enrichment (6-mer frequency, TF over GST control)"
TCTCAT,"1.3 fold enrichment (6-mer frequency, TF over GST control)","1.36 fold enrichment (6-mer frequency, TF over GST control)","1.34 fold enrichment (6-mer frequency, TF over GST control)","1.2 fold enrichment (6-mer frequency, TF over GST control)","1.36 fold enrichment (6-mer frequency, TF over GST control)","1.31 fold enrichment (6-mer frequency, TF over GST control)","1.37 fold enrichment (6-mer frequency, TF over GST control)","1.33 fold enrichment (6-mer frequency, TF over GST control)","1.29 fold enrichment (6-mer frequency, TF over GST control)"
